Measured values taken from PubChem BioAssay AID602340 (Broad Institute, 2012).
The whole screen tested about 330,000 compounds, of which about 2,600 (0.79%) were called active. The full list was thinned out, with actives kept by preference. Unmarked numbers belong to inactive results.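 The calls were made as follows: active = mean ATP rescue above about 67%, or every replicate alone reaching that limit (limit read from the data, passing the limit was not always enough); inconclusive = no clear call, values can overlap the other calls; inactive = mean under the limit and some replicate under it.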

Test: protection of differentiated C2C12 cells from simvastatin – single point, plate reader, primary screen (AID 602340);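 also: myotubes were challenged with 10 µM simvastatin during compound exposure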
Conditions: C2C12 myotubes + simvastatin, ATP luminescence, 48 h; at 7.49 µM; stronger effect = higher value; scaled: DMSO 0, geranylgeraniol control 100

| Structure (SMILES) | rescue of ATP level |
| --- | --- |
| C[C@@H]1CN([C@H](C)CO)C(=O)c2cccc(NS(=O)(=O)c3ccc(F)cc3)c2O[C@@H]1CN(C)C(=O)Nc1ccc(F)cc1 | 3.07% |
| COc1ccc(OC)c2c(N)c(C#N)c(C(F)(F)C(F)(F)F)nc12 | 89.2% (active) |
| O=C(Cc1ccc(-n2c(=O)c3sccc3n(Cc3ccc(F)cc3)c2=O)cc1)NCc1ccco1 | -0.81% |
| Cc1c(Cl)c([N+](=O)[O-])nn1Cc1ccc(C(=O)N/N=C\c2cc(Cl)ccc2O)o1 | 74.2% (active) |
| Cc1ccc(-c2nc(CS(=O)(=O)CC(=O)NCc3ccc4c(c3)OCO4)c(C)o2)cc1 | 28.8% |
| CNC(=S)N/N=C/c1ccc(OCc2ccccc2)c(Br)c1 | 10.8% |
| CN(C)Cc1cn(CC[C@H]2CC[C@H](NS(=O)(=O)c3ccccc3)[C@@H](CO)O2)nn1 | -2.83% |
| Cc1ccc(C2=CSC3=NS(=O)(=O)CCN23)cc1C | 1.19% |
| CCc1noc(C)c1C(=O)Nc1nc(-c2ccccc2)cs1 | -35.8% |
| COCC(=O)N[C@H]1C=C[C@H](CC(=O)N2CCCCC2)O[C@H]1CO | 6.62% |
| Cc1ccnc(NC(=O)CCNS(=O)(=O)c2ccc(C)c(C)c2)c1 | 0.26% |
| COc1ccc(CN(C)C[C@H]2OCc3cn(nn3)CCCC(=O)N([C@@H](C)CO)C[C@@H]2C)cc1 | 11.6% |
| Cc1ccc2nc(N3CCN(C(=O)c4ccco4)CC3)sc2c1 | 0.517% |
| CN(CCO)Cc1csc2ccc(Br)cc12 | 14.5% |
| Cc1[nH]c2ccc(S(N)(=O)=O)cc2c1C | 6.68% |
| C[C@@H]1CN([C@@H](C)CO)C(=O)Cc2cc(NS(=O)(=O)c3ccc(Cl)cc3)ccc2O[C@H]1CN(C)Cc1ccc(C(F)(F)F)cc1 | 96.2% (active) |
| CCOC(=O)c1cc2ccccc2n1CC(=O)c1ccccc1 | 14.7% |
| Cn1c(=O)[nH]c(=O)c2c1nc(N1CCN(C(c3ccccc3)c3ccccc3)CC1)n2CCO | 41.4% |
| O=C(NCc1nnnn1-c1ccc(Cl)cc1)c1ccc2c(c1)OCO2 | -0.994% |
| CC1=CC(=O)C=CC1(C)C(Cl)(Cl)Cl (stereo unspecified) | 112% (active) |
| O=C(C[C@H]1C[C@@H]2c3cc(NC(=O)CC4CC4)ccc3O[C@@H]2[C@H](CO)O1)NCc1cccnc1 | -11% |
| C[C@H](CO)N1C[C@H](C)[C@H](CN(C)Cc2ccncc2)Oc2ccc(NS(=O)(=O)c3cn(C)cn3)cc2C1=O | -11.2% |
| COc1ccccc1CNC(=O)C[C@@H]1CC[C@H](NC(=O)CN(C)C)[C@@H](CO)O1 | 2.77% |
| O=C(C[C@H]1CC[C@H]2[C@@H](COC[C@@H](O)CN2CC2CCOCC2)O1)NCc1ccc(Cl)cc1 | 7.95% |
